SW480 rerep: DNA re-replication induction in SW480 cells. SW480 DNA re-replication, Hoechst DNA content imaging, 48 h. Potency, µM (titrated, usually from 46.1 µM), actives largely listed as activators. 340,000 compounds, 1.8% hits. AID 624297; also: nearly all actives have a fitted effect of over 55% in size
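Compounds, transferred as 23 nL by pin tool, were incubated with cells for 48 hr; DNA content per nucleus was then quantified by Hoechst staining and fluorescence plate imaging.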
KB-3-1 tox: KB-3-1 parental cell cytotoxicity; 400,000 compounds, 1.4% hits; Potency, µM (top dose mostly 46.1 µM), hits mostly cytotoxic; AID 1347075; KB-3-1 viability, CellTiter-Glo ATP luminescence, 72 h; also: nearly all actives have a fitted effect of over 60% in size
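Luminescent ATP read-out (CellTiter-Glo) measures survival of drug-naive KB-3-1 cells after 72 h compound exposure at 37 °C. Titration series was screened from lowest to highest concentration, with DMSO vehicle plates as background controls.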
HT1080NT lethal: kills 2HG-producing HT-1080-NT fibrosarcoma cells; HT-1080-NT fibrosarcoma viability, CellTiter-Glo ATP luminescence, 48 h; Potency, µM (highest dose often 46.1 µM), actives largely listed as cytotoxic; 360,000 compounds, 1.6% hits; AID 686970;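 also: NT is the 2HG producing partner of a matched IDH1 knockdown line; nearly all actives have a fitted effect of over 55% in size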
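HT-1080-NT fibrosarcoma cells (2HG-overproducing), 750 cells/well in RPMI with 5% FBS, dosed after 2 h and incubated 48 h at 37C. CellTiter-Glo luminescence normalized to DMSO and no-cell wells; concentration-response curves fitted and classed.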
MCF10A rerep: DNA re-replication induction in MCF 10a cells; MCF 10A DNA re-replication, Hoechst nuclear intensity, 48 h; Potency, µM (highest dose often 46.1 µM), actives largely listed as activators; 350,000 compounds, 2.9% hits; AID 624296; also: nearly all actives have a fitted effect of over 50% in size
HT1080 IDH1KD tx: HT-1080 IDH1 knockdown cell toxicity (counter line). HT-1080 IDH1 knockdown viability, ATP luminescence, 48 h. Potency, µM (top dose mostly 46.1 µM), most hits filed as cytotoxic. 360,000 compounds, 2% hits
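Viability of IDH1-knockdown HT-1080 fibrosarcoma cells was assessed by CellTiter-Glo after 48 h at 37 °C with titrated compound; concentration-effect curves were classified by fit quality and response size.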
KB-V1 MDR tox: kills drug-selected multidrug resistant KB-V1 cells; KB-V1 MDR cells viability, CellTiter-Glo, 72 h; Potency, µM (titrated, usually from 46.1 µM), usual class: cytotoxic; 400,000 compounds, 3.4% hits; AID 1347076; also: nearly all actives have a fitted effect of over 60% in size
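KB-V1 MDR subline cells in DMEM (phenol-red free, 10% FBS) exposed to compounds in qHTS concentration series for 72 h at 37 degrees C. Viability read by CellTiter-Glo luminescence; concentration-effect curves fitted after normalization and correction.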
Hits are given with their value; - = inactive; ? = inconclusive; . = no result given; ! = repeats disagree; [ ] = another dose, or the depositor's remark. A selection: hits, their analogues and other compounds. The true share with any hit is near 7.9%. Calls follow the shape of the dose curve; as a rule, active = well fitted curve in the direction sought with a large enough effect; inconclusive = small, poorly fitted or top-dose-only effect, or another doubt; inactive = no such curve, though single readings can be large; an effect the other way counts as inactive or inconclusive.

SMILES | SW480 rerep | KB-3-1 tox | HT1080NT lethal | MCF10A rerep | HT1080 IDH1KD tx | KB-V1 MDR tox
CCN1C(=O)CCN(C2CCCC2)c2nc(Nc3ccc(C(=O)NC4CCN(C)CC4)cc3OC)ncc21 | -[9.22 µM] | 9.2µM | ? | 10µM | 21µM | -
CC(=O)N1c2c(cc(Br)cc2S(=O)(=O)N2CCN(c3ccccc3F)CC2)CC1C (stereo unspecified) | - | - | - | ? | - | ?
CN1CCCC(OC(=O)c2ccccc2F)C1 (stereo unspecified) | - | - | - | - | - | -
COc1cc(S(=O)(=O)Nc2c(C)cc(C)cc2C)ccc1Cl | - | - | - | - | - | 18.4µM
CC(C)n1c(O)c(N=NC(=O)CNC(=O)Cc2ccc(Cl)cc2)c2ccccc21 | - | - | - | - | - | -
Cc1cc(C(=O)CSc2nc3ccccc3[nH]2)c(C)n1Cc1ccco1 | - | ? | ? | - | ? | 2.1µM
O=C(N(c1ccccc1)c1ccccc1)N(c1ccccc1)c1ccccc1 | ? | - | - | ? | - | ?
NC(=O)c1cc(Br)cc2c3c([nH]c12)CCCC3 | ? | 8.2µM | ? | ? | ? | 16.4µM
Cc1nnc(SCc2nnc(-c3cccs3)o2)n1C1CCCCC1 | - | - | - | - | - | ?
CC(C)c1ccc(/C=N/NC(=O)c2cc(-c3cccc([N+](=O)[O-])c3)n[nH]2)cc1 | - | ? | ? | 18µM | 23µM | -
O=C(Nc1cnn(Cc2ccc(F)cc2)c1)c1noc2c1CCCC2 | - | ? | ? | 4.6µM | ? | -
O=c1cc(-c2ccccc2)[nH]c2ccccc12 | ? | 0.65µM | ? | 1.3µM | 2.3µM | ?
COc1ccc2[nH]c(=O)c(CN(C(C)=O)C3CCCCC3)cc2c1 | - | - | - | - | - | -
COc1ccc(-c2cc(-c3ccccc3)nc(NN)n2)cc1OC | ? | - | ? | - | ? | -
COc1ccc(/C=C2\CCC/C(=C\C=N\N(C)C)C2=O)cc1 | - | - | - | 8.2µM | - | ?
CNC(=O)c1cc(Oc2ccc(NC(=O)Nc3ccc(Cl)c(C(F)(F)F)c3)cc2)ccn1 | ? | ? | ? | 16.4µM | ? | ?
Cn1c(=N)n(CC(=O)c2cccs2)c2ccccc21 | - | - | - | - | - | -
Cc1ccc2nc(Cl)c(/C=N/NC(=O)[C@H]3C[C@@H]3c3ccccc3)cc2c1 | ? | - | - | 8.2µM | - | -
CCCn1ccnc1SCC(=O)Nc1c(C)n(C)n(-c2ccccc2)c1=O | - | - | - | - | - | -
CCCCn1c(NC(=S)Nc2ccccc2)nc2ccccc21 | 16µM | ? | 18µM | ? | ? | ?
CCOC(=O)c1ccc(NC(=O)c2cnc(N3CCCC3)nc2C)cc1 | . | - | . | . | . | -
Cc1c(NC(=O)C(C)Sc2nc(N)cc(=O)[nH]2)c(=O)n(-c2ccccc2)n1C (stereo unspecified) | - | - | -[9.24 µM] | - | - | -
CCOC(=O)c1cc([N+](=O)[O-])cc([N+](=O)[O-])c1Sc1ncnc2nc[nH]c12 | 11.6µM | ? | 4.61µM | ? | 4.61µM | ?
CC(=O)Nc1ccc(S(=O)(=O)N(C)c2ccc(OCC(=O)OCC(=O)NCc3ccco3)cc2)cc1 | - | - | - | ? | - | -
COc1cccc(CC2(CO)CCCN(Cc3cc4ccccc4[nH]3)C2)c1 (stereo unspecified) | ? | - | ? | ? | 23µM | -
SMILES | SW480 rerep | KB-3-1 tox | HT1080NT lethal | MCF10A rerep | HT1080 IDH1KD tx | KB-V1 MDR tox
Cc1ccc(NNC(=O)c2cc(C)on2)c(C)c1 | - | - | ? | - | 8.2µM | -
C=Cc1ccc(Cn2c(C(=O)O)c(CNCc3cccs3)c3ccc(C)cc32)cc1 | . | - | . | . | . | -
COc1cccc(CC2(CO)CCCN(Cc3ccc(C)s3)C2)c1 (stereo unspecified) | - | - | - | ? | - | ?
COC(=O)[C@H](C(C)C)N(Cc1ccccc1)S(=O)(=O)CCN1CCCC1 | - | - | - | - | - | -
Cc1ccc(S(=O)(=O)N(C)c2ccc(OCC(=O)Nc3nc4c(ccc5ccccc54)s3)cc2)cc1 | - | - | - | - | - | 4.1µM
CCOC(=O)c1c(NC(=S)NCCc2ccccc2)sc2c1CC(C(C)C)OC2 (stereo unspecified) | - | - | - | - | - | 21µM
CC12CCC(O)CC1=CCC1C2CCC2(C)C1CCC21CCC(=O)O1 (stereo unspecified) | - | ? | - | ? | - | 21µM
COc1ccc(OC)c(NS(=O)(=O)c2ccc(-c3cc(C)no3)s2)c1 | . | 4.6µM | . | . | . | ?
